Test [1] can be described thus: small molecules captured by biotinylated probe aFSTL3 – biochemical, small-molecule microarray, fluorescence 635/667, stem cell growth factor project, primary screen (AID 1064).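 Note: measures binding of the biotinylated anti-FSTL3 antibody to printed compounds.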 Particulars: higher = more signal.
A short description of test [2]: binders from COS7 lysate, DM2A8 probe, primary screen, torsin A project, cell lysate, small-molecule microarray, fluorescence 635/667 (AID 1065). To be noted: higher = more signal, COS7 lysate expressing mutant human TOR1A.
A short description of test [3]: small molecules captured by biotinylated probe aFGF2 – biochemical, small-molecule microarray, fluorescence 635/667, stem cell growth factor project, primary screen (AID 1067).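 Note: measures binding of biotinylated aFGF2 protein to printed compounds on slides; z-score merges feature fluorescence and signal-to-noise across triplicate slides.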 Particulars: higher = more signal.
A short description of test [4]: small molecules captured by biotinylated probe aFGF10 – biochemical, small-molecule microarray, fluorescence 635/667, stem cell growth factor project, primary screen (AID 1071).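 Note: score merges 667 nm spot intensity and signal to noise from triplicate slides.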 Particulars: higher = more signal.
Test [5] concerns the target Neurogenic locus notch homolog protein 2 (Homo sapiens) (UniProt Q04721). Put plainly: small molecules binding Notch2 protein – biochemical, small-molecule microarray, 635 nm fluorescence, stem cell growth factors, primary screen (AID 1073). Particulars: higher = more signal.
Test [6] concerns the target Pro-neuregulin-1, membrane-bound isoform (Homo sapiens) (UniProt Q02297). Put plainly: small molecules binding neuregulin-1 protein – biochemical, small-molecule microarray, fluorescence 635/667, psychiatric disease protein project, primary screen (AID 1075).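 Note: score combines 667 nm spot fluorescence with signal to noise.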 To be noted: NRG1 binding, 635 nm fluorescence, higher = more signal.
Test [7] concerns Neuregulin-1 EGF-like domain. Nature of the test: small molecules binding NRG1 EGF domain – biochemical, small-molecule microarray, 635 nm fluorescence, primary screen (AID 1081).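 Note: binding of the protein to compounds printed on small-molecule microarray slides.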 To be noted: higher = more signal.
Test [8] is described as follows: FRG1 expression reporter modulators in myotubes – cell-based, C2C12 myotubes, firefly/Renilla luciferase, luminescence, FRG1 inhibition for FSHD, primary screen (AID 1084). To be noted: FRG1 promoter luciferase, higher = more signal, called active from +8 up or from −8 down.
Test [9] in a line: small molecules captured by biotinylated probe aFST – biochemical, small-molecule microarray, fluorescence 635/667, stem cell growth factor project, primary screen (AID 1086).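 Note: score merges 667 nm fluorescence with signal-to-noise of each printed compound spot.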 To be noted: higher = more signal.
Test [10] can be described thus: binders of probe aHhip on microarray, primary screen, stem cell growth factor project, biochemical, small-molecule microarray, fluorescence 635/667 (AID 1087).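 Note: score merges spot fluorescence at 667nm with spot signal to noise ratio.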 To be noted: higher = more signal.
Test [11] has as its system PRMT1 (protein arginine N-methyltransferase 1). Nature of the test: small molecules binding arginine methyltransferase PRMT1 – biochemical, small-molecule microarray, 635 nm fluorescence, primary screen (AID 1088).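 Note: binding of Prmt1 protein to compounds spotted on small-molecule microarray slides.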 To be noted: higher = more signal.
Test [12] in a line: growth effects on S. cerevisiae YJM789 – YJM789 clinical isolate, OD600, 24 h, basal, primary screen (AID 1089).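 Note: growth of clinical yeast isolate S. cerevisiae YJM 789 seeded 1000 cells per well; test concentration not given here.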 To be noted: higher = more signal, called active from +8 up or from −8 down.
Test [13] in a line: S. pombe growth modifiers, basal conditions – strain 972, OD600, 24 h, no modulator, primary screen (AID 1090).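 Note: basal condition with compound alone and no growth modifier present; test concentration not given here.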 Particulars: S. pombe 972 growth, higher = more signal, called active from +8 up or from −8 down.
The nature of test [14]: budding yeast growth modifiers under rapamycin – strain BY4716, OD600, 96 h, primary screen (AID 1091). Note: test concentration not given here. Particulars: S. cerevisiae BY4716 + rapamycin, higher = more signal, called active from +8 up or from −8 down.
Test [15] concerns the target Torsin-1A-interacting protein 2 (Homo sapiens) (UniProt Q8NFQ8). Nature of the test: small molecules binding lysate-expressed LULL1 – cell lysate, human LULL1 lysate, 635/667 nm fluorescence, primary screen (AID 1092).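 Note: probe is lysate of COS7 cells overexpressing human LULL1; score merges per-feature 667 nm fluorescence with signal-to-noise.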 Particulars: small-molecule microarray, hLULL1 lysate binding, 635 nm fluorescence; higher = more signal.
Test [16] is described as follows: optical density change of DRC41 E. coli – strain DRC41, OD650, 24 h, E. coli filamentation project, primary screen (AID 1093).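 Note: MC1000 strain lacking acrAB efflux and sulA so SOS filamentation is blocked; test concentration not given here.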 Particulars: E. coli DRC41 growth, higher = more signal, called active from +8 up or from −8 down.
The nature of test [17]: probe aLefty2 binding to arrayed compounds – biochemical, biotinylated probe, 635/667 nm fluorescence, primary screen (AID 1094).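 Note: score merges spot fluorescence near 667 nm with spot signal-to-noise ratio.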 Particulars: small-molecule microarray, higher = more signal.
The test system of test [18] is Noggin (protein binding on small-molecule microarray). Nature of the test: small molecules binding Noggin protein – biochemical, 635/667 nm fluorescence, primary screen (AID 1095).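 Note: score merges 667 nm feature fluorescence with signal to noise over triplicate slides.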 Particulars: 635 nm fluorescence, higher = more signal.
The target of test [19] is Neurogenic locus notch homolog protein 3 (Homo sapiens) (UniProt Q9UM47). Put plainly: small molecules binding NOTCH3 protein – biochemical, 635/667 nm fluorescence, primary screen (AID 1096). To be noted: small-molecule microarray, 635 nm fluorescence, higher = more signal.
A short description of test [20]: probe aEGFR binding to arrayed compounds – biochemical, biotinylated probe, 635/667 nm fluorescence, primary screen (AID 1097).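 Note: probe is a biotinylated anti-EGFR antibody binding compounds printed on slides; score combines fluorescence near 667 nm and signal to noise of each spot.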 Particulars: small-molecule microarray, higher = more signal.

The source made the active and inactive calls.

Neurogenic locus notch homolog protein 3 (Homo sapiens), sequence (Q9UM47 whole entry, looked up): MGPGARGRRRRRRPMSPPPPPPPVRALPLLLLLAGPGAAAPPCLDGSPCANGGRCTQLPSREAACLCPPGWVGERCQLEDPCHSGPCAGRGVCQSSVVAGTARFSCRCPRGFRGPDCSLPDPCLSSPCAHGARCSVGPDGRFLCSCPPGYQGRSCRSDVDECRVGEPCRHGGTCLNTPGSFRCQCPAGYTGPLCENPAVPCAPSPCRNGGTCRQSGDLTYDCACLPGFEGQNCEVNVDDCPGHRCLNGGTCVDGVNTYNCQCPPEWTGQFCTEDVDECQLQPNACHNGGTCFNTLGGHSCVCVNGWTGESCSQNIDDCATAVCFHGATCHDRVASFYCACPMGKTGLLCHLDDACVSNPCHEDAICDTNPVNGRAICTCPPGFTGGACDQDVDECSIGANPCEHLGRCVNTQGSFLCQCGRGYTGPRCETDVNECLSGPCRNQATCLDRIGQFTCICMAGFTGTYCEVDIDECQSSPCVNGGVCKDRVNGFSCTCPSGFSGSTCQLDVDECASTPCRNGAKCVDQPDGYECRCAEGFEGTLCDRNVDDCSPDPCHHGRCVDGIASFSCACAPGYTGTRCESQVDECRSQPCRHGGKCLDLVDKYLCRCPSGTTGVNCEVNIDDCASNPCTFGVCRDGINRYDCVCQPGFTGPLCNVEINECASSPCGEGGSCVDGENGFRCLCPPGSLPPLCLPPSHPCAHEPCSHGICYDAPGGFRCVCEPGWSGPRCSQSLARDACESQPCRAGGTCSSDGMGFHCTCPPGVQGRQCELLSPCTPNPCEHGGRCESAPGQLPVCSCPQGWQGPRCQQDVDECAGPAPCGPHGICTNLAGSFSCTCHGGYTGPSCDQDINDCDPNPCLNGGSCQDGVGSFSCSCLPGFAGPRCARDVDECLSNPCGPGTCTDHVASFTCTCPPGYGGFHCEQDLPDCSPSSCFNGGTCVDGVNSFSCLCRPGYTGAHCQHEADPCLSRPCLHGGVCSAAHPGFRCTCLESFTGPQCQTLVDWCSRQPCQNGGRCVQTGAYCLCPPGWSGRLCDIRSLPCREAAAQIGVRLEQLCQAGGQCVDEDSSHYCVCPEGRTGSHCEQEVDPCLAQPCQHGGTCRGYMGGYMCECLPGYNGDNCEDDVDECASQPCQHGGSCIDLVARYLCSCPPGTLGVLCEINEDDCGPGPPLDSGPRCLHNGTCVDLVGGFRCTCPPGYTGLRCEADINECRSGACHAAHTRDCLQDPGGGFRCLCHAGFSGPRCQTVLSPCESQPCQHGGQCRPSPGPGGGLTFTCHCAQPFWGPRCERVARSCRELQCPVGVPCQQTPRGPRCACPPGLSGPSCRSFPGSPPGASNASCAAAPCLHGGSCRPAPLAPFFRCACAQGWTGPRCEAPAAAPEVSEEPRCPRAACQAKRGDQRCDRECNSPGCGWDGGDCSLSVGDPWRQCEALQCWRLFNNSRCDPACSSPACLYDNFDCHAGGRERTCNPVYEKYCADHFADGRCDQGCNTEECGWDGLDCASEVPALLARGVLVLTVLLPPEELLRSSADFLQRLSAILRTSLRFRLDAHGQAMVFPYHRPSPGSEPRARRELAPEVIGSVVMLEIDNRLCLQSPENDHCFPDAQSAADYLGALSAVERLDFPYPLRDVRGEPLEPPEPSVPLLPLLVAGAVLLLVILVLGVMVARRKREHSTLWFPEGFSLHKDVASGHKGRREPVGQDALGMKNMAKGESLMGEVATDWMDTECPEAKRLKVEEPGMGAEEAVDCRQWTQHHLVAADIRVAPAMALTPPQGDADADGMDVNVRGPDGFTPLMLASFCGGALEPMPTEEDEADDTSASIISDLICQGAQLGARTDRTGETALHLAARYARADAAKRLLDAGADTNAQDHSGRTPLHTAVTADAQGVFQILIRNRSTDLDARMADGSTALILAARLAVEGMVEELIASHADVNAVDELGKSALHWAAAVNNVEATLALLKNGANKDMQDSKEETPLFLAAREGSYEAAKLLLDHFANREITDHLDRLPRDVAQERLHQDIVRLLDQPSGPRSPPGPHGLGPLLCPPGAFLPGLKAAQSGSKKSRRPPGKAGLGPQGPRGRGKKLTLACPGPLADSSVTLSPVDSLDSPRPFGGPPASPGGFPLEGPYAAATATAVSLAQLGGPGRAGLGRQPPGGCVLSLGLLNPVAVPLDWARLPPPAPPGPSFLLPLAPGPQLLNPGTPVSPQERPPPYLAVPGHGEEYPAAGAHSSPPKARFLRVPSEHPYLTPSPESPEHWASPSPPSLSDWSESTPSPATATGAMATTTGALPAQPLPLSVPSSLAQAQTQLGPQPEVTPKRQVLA
Torsin-1A-interacting protein 2 (Homo sapiens), sequence (Q8NFQ8 whole entry, looked up): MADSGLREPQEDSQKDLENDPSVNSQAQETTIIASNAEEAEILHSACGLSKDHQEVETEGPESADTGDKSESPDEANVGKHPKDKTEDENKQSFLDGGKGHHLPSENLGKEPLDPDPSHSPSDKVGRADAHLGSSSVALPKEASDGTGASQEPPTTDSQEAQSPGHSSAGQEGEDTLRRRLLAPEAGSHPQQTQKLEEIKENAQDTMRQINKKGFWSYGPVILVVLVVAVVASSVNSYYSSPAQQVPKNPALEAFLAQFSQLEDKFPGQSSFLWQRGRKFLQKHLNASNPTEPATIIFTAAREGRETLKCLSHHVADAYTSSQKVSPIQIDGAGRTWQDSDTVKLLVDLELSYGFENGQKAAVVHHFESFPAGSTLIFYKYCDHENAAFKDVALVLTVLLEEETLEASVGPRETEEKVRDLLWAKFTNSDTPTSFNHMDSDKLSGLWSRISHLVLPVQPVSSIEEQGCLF
Pro-neuregulin-1, membrane-bound isoform (Homo sapiens), sequence (Q02297 whole entry, looked up, the tested form may be a part, canonical isoform): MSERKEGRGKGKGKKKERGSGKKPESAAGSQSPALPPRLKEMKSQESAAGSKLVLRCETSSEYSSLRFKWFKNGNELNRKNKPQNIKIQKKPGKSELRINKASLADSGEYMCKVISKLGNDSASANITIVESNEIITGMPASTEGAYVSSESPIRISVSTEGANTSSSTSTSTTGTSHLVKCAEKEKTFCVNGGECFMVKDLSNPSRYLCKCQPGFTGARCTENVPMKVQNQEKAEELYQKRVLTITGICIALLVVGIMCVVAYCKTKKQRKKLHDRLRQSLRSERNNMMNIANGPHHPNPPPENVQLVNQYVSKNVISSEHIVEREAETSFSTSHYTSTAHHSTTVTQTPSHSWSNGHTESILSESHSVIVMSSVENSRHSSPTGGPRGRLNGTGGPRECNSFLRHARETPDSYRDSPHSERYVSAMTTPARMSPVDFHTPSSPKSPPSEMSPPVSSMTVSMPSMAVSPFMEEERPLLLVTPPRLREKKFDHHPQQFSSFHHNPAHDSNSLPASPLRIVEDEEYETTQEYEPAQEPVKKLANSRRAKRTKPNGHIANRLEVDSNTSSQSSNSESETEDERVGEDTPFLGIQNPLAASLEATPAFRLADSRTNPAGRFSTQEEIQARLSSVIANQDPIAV

For the compound `O=C1O[C@H](c2ccccc2)[C@H](c2ccccc2)N2[C@H]1[C@@H](C(=O)NC[C@H](O)c1ccccc1)[C@]1(C(=O)Nc3ccc(C#CCCO)cc31)[C@H]2c1ccc(O)cc1`, the composite z-score in test [1] was 0.326; in test [2] it was -0.543; in test [3] it was -0.103; in test [4], -0.465; in test [5], -0.42; in test [6] it was 0.0538. The composite z-score in [7] was -0.51; in [9], -0.445; in [10], 0.245; in [11], -0.0718; in [15] it was -0.217; in test [17], 0.0249. For the same compound, the composite z-score in [18] was -0.984; in test [19], -0.415; in [20] it was -0.194. Moreover, the z-score was 0.08 (inactive) in test [8]; -0.383 (inactive) in [12]; -0.0869 (inactive) in test [13]; 0.105 (inactive) in test [14]; 0.092 (inactive) in test [16].
Turning to `O=C1[C@]2(CO)C=C(Br)[C@@H](C[C@@H]2c2ccccc2)[C@@]12CO2`, the composite z-score in [1] was -0.333; in test [2] it was -0.61; in test [3], -0.0507; in [4] it was -0.0238; in [5], 0.0861; in test [6] it was 0.251. Also, the composite z-score was 0.245 in test [7]; -0.0624 in test [9]; -0.134 in test [10]; -0.756 in test [11]; -0.556 in test [15]; -0.227 in test [17]. For the same compound, the composite z-score in [18] is 0.0401; in test [19] it was 0.224; in [20] it was -0.0828. Further, the z-score in test [8] was 1.2 (inactive); in [12], -0.904 (inactive); in test [13], -3.06 (inactive); in [14] it was -0.666 (inactive); in [16], 0.0737 (inactive).
With `CS(=O)(=O)CCOC(=O)C1=CC(c2ccc(CO)cc2)=CC(C2CC2)N(Cc2cc3c(cc2Br)OCO3)C=C1C(=O)OCCS(C)(=O)=O` (stereo not given), the composite z-score in [1] was -0.232; in test [2], 0.28; in [3] it was -0.0266; in test [4] it was 0.959; in test [5] it was 1.13; in test [6], 1.78. Further, the composite z-score turned out to be 1.27 in [7]; 0.566 in test [9]; 0.245 in test [10]; 1.47 in [11]; 2.83 in test [15]; 0.17 in test [17]. Further, the composite z-score was determined as 0.782 in test [18], 0.929 in [19] and 0.0796 in test [20]. Besides, the z-score is -2.1 (inactive) in test [8]; -0.938 (inactive) in test [12]; -6.09 (inactive) in test [13]; -0.247 (inactive) in test [14]; 0.514 (inactive) in [16].
Turning to `CC(C)C[C@@H]1NC(=O)[C@H]2C[C@@H](C(=O)NCCCCCCNC(=O)CS)[C@@H](c3cccc(OCCO)c3)N2C1=O`, the composite z-score in [1] was -0.206; in [2], 0.0281; in test [3], -0.0493; in [4] it was 0.43; in test [5] it was 1.39; in test [6], 1.24. The composite z-score was 1.32 in [7]; 0.752 in test [9]; -0.0645 in [10]; 1.4 in test [11]; 2.85 in test [15]; -0.108 in [17]. Further, the composite z-score is 1.7 in test [18], 1.04 in [19] and 0.0798 in test [20]. Besides, the z-score in test [8] was -0.154 (inactive); in [12], -2 (inactive); in [13] it was 0.251 (inactive); in [14], 0.24 (inactive); in [16], 0.645 (inactive).
Consider `COC(=O)c1ccc(C(O)C2C=CC3C(=O)N(C)C(=O)C3N2NC(=O)OC(C)(C)C)o1` (stereo not given), for which the composite z-score is -0.0154 in test [1]; 0.252 in [2]; 0.0942 in test [3]; 1.03 in [4]; 1.48 in test [5]; 1.34 in test [6]. The composite z-score in [7] was 1.29; in [9], 0.76; in test [10], -0.0024; in [11] it was 1.36; in test [15] it was 3.01; in test [17], 0.177. Besides, the composite z-score worked out at 0.356 in test [18], 0.526 in test [19] and 0.0419 in test [20]. Further, the z-score in test [8] is 0.896 (inactive); in test [12] it was -0.0904 (inactive); in [13], 0.771 (inactive); in test [14], 0.122 (inactive); in test [16], -1.09 (inactive).
Turning to `CCOC(=O)C[C@H]1[C@H](OC(=O)c2ccc(-c3ccccc3)cc2)[C@@H](NC(=O)Cc2ccc(OC)cc2)c2cc(OCCCO)ccc2N1C(=O)c1ccc2ccccc2n1`, the composite z-score in [1] is -0.389; in [2] it was -0.188; in test [3] it was 0.0176; in test [4], 0.178; in test [5] it was 0.76; in test [6] it was 0.33. Besides, the composite z-score in [7] is 0.0896; in [9] it was 0.484; in [10] it was -0.0645; in [11], 0.532; in test [15] it was 1.73; in [17], -0.0561. Moreover, the composite z-score turned out to be 0.587 in [18], 0.317 in test [19] and 0.223 in test [20]. Also, the z-score in test [8] is 0.817 (inactive); in test [12], -0.914 (inactive); in test [13] it was 0.56 (inactive); in [14], 0.0126 (inactive); in test [16], -0.733 (inactive).
On to `C=CCN1C(=O)[C@]2(O[C@H](CCO)[C@@H]([Si](C)(C)c3ccc(OC)cc3)[C@@H]2C)c2cc(NC(=O)[C@H](C)O)ccc21`, for which the composite z-score was -0.561 in test [1]; 0.363 in test [2]; -0.0158 in test [3]; 1.08 in test [4]; 0.327 in [5]; 1.35 in test [6]. In addition, the composite z-score in test [7] was 1.2; in [9], -0.412; in test [10], -0.216; in test [11], 1.53; in test [15], 2.77; in test [17], -0.166. The composite z-score is 0.392 in test [18], 1.02 in [19] and -0.151 in [20]. The z-score in test [8] is -3.94 (inactive); in [12] it was 0.83 (inactive); in [13], -0.759 (inactive); in test [14] it was 1.31 (inactive); in [16], 0.64 (inactive).
With `C=C(COC)C(=O)CC[C@@H](OC(=O)c1cccnc1)c1ccc(CO)o1`, the composite z-score in test [1] was -0.376; in test [2], 0.0139; in test [3], -0.085; in [4] it was -0.0132; in test [5], 0.167; in [6] it was 1.16. Further, the composite z-score in [7] was 0.645; in [9], 0.0848; in [10] it was 0.274; in test [11], 1.35; in [15], 0.991; in test [17] it was -0.21. In addition, the composite z-score was 0.817 in test [18], 0.574 in [19] and -0.137 in test [20]. For the same compound, the z-score is 0.614 (inactive) in test [8]; 0.692 (inactive) in test [12]; -0.0164 (inactive) in [13]; -0.336 (inactive) in test [14]; 0.255 (inactive) in [16].
Turning to `COC(=O)[C@@]1(Cc2ccc(OC)cc2)[C@H]2c3cc(C(=O)N4CCCC4)n(CCc4c[nH]c5cc(F)ccc45)c3C[C@H]2CN1C(=O)c1ccccc1`, the composite z-score in [1] amounted to 0.785; in [2], 0.209; in [3] it was 0.0181; in test [4], 0.71; in test [5] it was 1.76; in [6], 2.12. Further, the composite z-score came to 1.18 in test [7]; 2.35 in test [9]; 0.28 in [10]; 1.09 in [11]; 3.54 in test [15]; 0.776 in test [17]. In addition, the composite z-score in test [18] is 0.103; in test [19], 1.08; in test [20], 0.103. The z-score in [8] was -0.87 (inactive); in test [12], 0.548 (inactive); in test [13], 1.2 (inactive); in test [14] it was 1.75 (inactive); in [16] it was 0.332 (inactive).

The record behind these values is PubChem BioAssay.
